Assay [1] is described as follows: NCI Yeast Anticancer Drug Screen. Data for the rad50 strain (AID 155).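 Further: 0% = growth of vehicle-only cultures of the same strain.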 The conditions noted are these: S. cerevisiae rad50 strain growth inhibition; at 50.0 µM; active compounds read high. The procedure, abridged:
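Inhibition values express reduced yeast growth in compound-treated cultures relative to vehicle-treated controls.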

Assay [2] is described as follows: NCI Yeast Anticancer Drug Screen. Data for the mec2-1 strain (AID 157). The following applies: S. cerevisiae mec2-1 strain, at 50.0 µM, active compounds read high. The gist of the method:
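Yeast mec2-1 mutant treated with compound. Readout: growth inhibition vs vehicle controls.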

A short description of assay [3]: NCI Yeast Anticancer Drug Screen. Data for the sgs1 mgt1 strain (AID 161).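 Further: 0% = growth of cultures given vehicle only.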 The following applies: S. cerevisiae sgs1 mgt1 strain, at 50.0 µM, active compounds read high. The gist of the method: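 Inhibition of yeast growth, normalised to vehicle-treated controls, is reported for a strain bearing genetic alterations in DNA damage repair.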
Assay [4] can be described thus: NCI Yeast Anticancer Drug Screen. Data for the cln2 rad14 strain (AID 165).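 Further: 0% = growth equal to vehicle treated cultures.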 The following applies: S. cerevisiae cln2 rad14 strain, at 50.0 µM, active compounds read high. The gist of the method:
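cln2 rad14 yeast strain; compound exposure; growth inhibition read vs vehicle controls.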

A short description of assay [5]: NCI Yeast Anticancer Drug Screen. Data for the bub3 strain (AID 167). The conditions noted are these: S. cerevisiae bub3 mutant strain, at 50.0 µM, active compounds read high. The procedure, abridged: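 Steps: expose the mutant yeast strain to compound; grow alongside vehicle-treated cultures; measure growth; express inhibition against the vehicle cultures.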
Assay [6] in a line: NCI Yeast Anticancer Drug Screen. Data for the mlh1 rad18 strain (AID 175). The conditions noted are these: S. cerevisiae mlh1 rad18 strain growth inhibition; at 50.0 µM; active compounds read high. The procedure, abridged:
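Yeast w/ defined DNA-repair lesions; compound exposure; growth vs vehicle controls → % inhibition.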

Each structure is given as a SMILES string. This is part of a sample that, as a whole, favours compounds with a hit. Of some 79,000 tested, about 15% had one in any assay. Unmarked numbers belong to inactive results. Calls of active or inactive are those of the source. No stated cut-off is given here; in the data, active means growth inhibition above about 70%; inactive means the rest.

As to `O=C(Oc1c(Cl)c(Cl)c(Cl)c(Cl)c1Cl)c1ccc([N+](=O)[O-])cc1`, the growth inhibition in assay [1] was -27.6%; in assay [2], -1.55%; in assay [3], -26.6%; in assay [4], -49%; in assay [5] it was 3.9%; in assay [6], -9.25%.

Consider `O=C(Cc1ccccc1)NS(=O)(=O)c1ccccc1`, for which the growth inhibition in assay [1] is 5.15%; in assay [2] it was -5.8%; in assay [3], -12.3%; in assay [4] it was 9.15%; in assay [5] it was -3.95%; in assay [6], 4.2%.

On to `O=C(Oc1ccc(C(=O)c2ccccc2)cc1)C(Cl)=C(Cl)Cl`, for which the growth inhibition in assay [1] is -6.95%; in assay [2], -1.75%; in assay [3], 7.7%; in assay [4], -55.8%; in assay [5], 7.35%; in assay [6] it was -4%.

Take `N#C/C(=C\c1ccccc1)C(NO)Nc1ccccc1` (stereo not given): the growth inhibition in assay [1] was -31.1%; in assay [2], -10.2%; in assay [3] it was -1.4%; in assay [4], 0.05%; in assay [5], 6.65%; in assay [6], -14.8%.

In the case of `O=C(O)C1Cc2nc[nH]c2CN1CO` (stereo not given), the growth inhibition in assay [1] is 6.1%; in assay [2], -8.8%; in assay [3] it was -19.8%; in assay [4], 3.95%; in assay [5], 23.7%; in assay [6], 8%.

Take `COc1cc2c(c(OC)c1OC)-c1ccc(OC)c(=O)cc1C(NC(=O)COc1ccccc1)CC2` (stereo not given): the growth inhibition is 16.5% in assay [1]; -28.6% in assay [2]; 15.2% in assay [3]; 11.2% in assay [4]; 6.95% in assay [5]; 14.6% in assay [6].

Consider `C=C1C(=O)C23C(O)CC4C(C)(C)[C@@H](OC(C)=O)CCC4(C)[C@]2(O)CCC1[C@@H]3O` (stereo not given in full), for which the growth inhibition in assay [1] was 46.8%; in assay [2] it was 48.9%; in assay [3], 44.9%; in assay [4], 40.1%; in assay [5], 70.5% (active); in assay [6], 67%.

As for `C=C1C(=O)C[C@@H]2CC(C)(C)C[C@]12CC(=O)O`, the growth inhibition in assay [1] was -11.1%; in assay [2] it was -41.5%; in assay [3] it was -1.65%; in assay [4] it was -7.05%; in assay [5], -9.15%; in assay [6] it was -17.1%.

As to `CCOC(=O)n1ccnc1`, the growth inhibition is -6.4% in assay [1]; -5.45% in assay [2]; 1.5% in assay [3]; 8% in assay [4]; 9.05% in assay [5]; -2.95% in assay [6].

Regarding `CCCCCC(=O)OCCOCCCC`, the growth inhibition in assay [1] was 2.05%; in assay [2], 4%; in assay [3], -4.6%; in assay [4], -35.4%; in assay [5] it was 6.85%; in assay [6], 5.85%.

`CCOC(=O)c1cc(NC(C)=O)cn1C`: the growth inhibition was 4.4% in assay [1]; 8.8% in assay [2]; -1.15% in assay [3]; -11% in assay [4]; 6.45% in assay [5]; 16.4% in assay [6].

For the compound `CC1=CCCCC1O` (stereo not given), the growth inhibition was -7.15% in assay [1]; 10.6% in assay [2]; -6.7% in assay [3]; 4.55% in assay [4]; 14.1% in assay [5]; -0.6% in assay [6].

`CC1(C)CCCC2(C)C(C(=O)O)C3CCC45OC3(CC12)OC(=O)C4C1(C)CCCC(C)(C)C1CC5=O` (stereo not given): the growth inhibition in assay [1] is 2.15%; in assay [2] it was 5.65%; in assay [3] it was -0.9%; in assay [4], 2.85%; in assay [5] it was -2.1%; in assay [6], 9.25%.

For the compound `CC(C)SC(CC(O)C(O)COC(=O)c1ccccc1)SC(C)C` (stereo not given), the growth inhibition in assay [1] is -8.05%; in assay [2], -0.15%; in assay [3], 6.15%; in assay [4], -8.35%; in assay [5], -4.7%; in assay [6], 17.8%.

For `CCCCOC(=O)CNC(=O)OC/C=C/C#CC#C/C=C/COC(=O)NCC(=O)OCCCC`, the growth inhibition was -20.2% in assay [1]; -35.8% in assay [2]; -24.4% in assay [3]; -17.9% in assay [4]; 0.3% in assay [5]; -19.9% in assay [6].

`O=c1[nH][nH]c(=O)c2c1nc(SCc1ccc(Br)cc1)n2Cc1ccccc1`: the growth inhibition was 16.9% in assay [1]; 0.3% in assay [2]; -7.95% in assay [3]; 1.85% in assay [4]; -2.35% in assay [5]; 3.8% in assay [6].

For `[N-]=[N+]=Nc1ccc(NCCCCCC(=O)ON2C(=O)CCC2=O)c([N+](=O)[O-])c1`, the growth inhibition was 72% (active) in assay [1]; 9.25% in assay [2]; 77.7% (active) in assay [3]; 19.4% in assay [4]; 4.7% in assay [5]; 67% in assay [6].

Consider `CN1CCN(C(=O)/C(=C/c2ccccc2)NC(=O)c2ccccc2)CC1`, for which the growth inhibition in assay [1] was -6.8%; in assay [2], 4%; in assay [3], 8.05%; in assay [4], -12.7%; in assay [5], 0.1%; in assay [6] it was 8.1%.

With `COc1ccc2nc3cc(Cl)ccc3c(Sc3ccc(NC(C)=O)cc3)c2c1`, the growth inhibition was 22.1% in assay [1]; -5% in assay [2]; -2.5% in assay [3]; 11.3% in assay [4]; 11.3% in assay [5]; 9.1% in assay [6].

Regarding `CC(CO)CCNc1ncnc2c1ncn2CCC(=O)OC(C)(C)C` (stereo not given), the growth inhibition in assay [1] was -27.6%; in assay [2], 16.4%; in assay [3], -21.6%; in assay [4], -20.6%; in assay [5] it was -1.85%; in assay [6] it was -9.65%.
